Holding throughout (experiment): peptide microarray binding signal (635 nm), min-max normalized on array (fraction of array maximum); higher = stronger binding
Conditions in all cases: peptide region: H3 1-13

The target in experiment [1] is T1, HaloTag-ATRX ADD domain (163-292).
T1 chain: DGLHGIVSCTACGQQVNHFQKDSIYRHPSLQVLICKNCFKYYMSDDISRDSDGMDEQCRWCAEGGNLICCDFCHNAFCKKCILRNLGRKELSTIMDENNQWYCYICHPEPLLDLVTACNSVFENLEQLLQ
The method, then:
(§1)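 Histone 13-mer peptides were synthesized as cellulose conjugates with a C-terminal 20-atom PEG linker and printed in triplicate on nitrocellulose. The sequence given is the unmodified backbone; PTMs (Kme1/2/3, Kac, Sph/Tph, Rme/Rme2a/Rme2s, Rcit) are listed in the label and the 'peptide modifications' condition. Slides were probed at 4 °C for 1 h with biotin-labelled (HQ)5-HaloTag reader fusions (ATRX-ADD, ING2-PHD) then streptavidin-Alexa647, or with rabbit histone antibodies then anti-rabbit Alexa647. The mean 635 nm signal of the triplicate spots was scaled 0-1 between the lowest and highest values on each array.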

Experiment [2] concerns the target HaloTag-ING2 PHD (mouse Ing2 200-280). How it is done: as §1
Experiment [3] concerns the target anti-H3K4me3 antibody ab8580. How it is done: as §1
For experiment [4], the target named is anti-H3K9me3 antibody ab8898. The method, then: as §1
The mark [5] stands for this setting: peptide modifications: H3R8me2a H3K9me3, binder concentration: 1:2,000 dilution.
The mark [6] stands for this setting: peptide modifications: H3R8me2a H3K9me3, binder concentration: 1:10,000 dilution.
Setting [7] is: peptide modifications: H3R8me2a H3K9me1, binder concentration: 1:2,000 dilution.
Setting [8] is: peptide modifications: H3R8me2a H3K9me1, binder concentration: 1:10,000 dilution.
Where [9] appears, read: peptide modifications: H3R8me2a, binder concentration: 1:2,000 dilution.
[10] abbreviates: peptide modifications: H3R8me2a, binder concentration: 1:10,000 dilution.
Where [11] appears, read: peptide modifications: H3R8me2s H3K9ac, binder concentration: 1:2,000 dilution.
[12] abbreviates: peptide modifications: H3R8cit, binder concentration: 1:2,000 dilution.
The mark [13] stands for this setting: peptide modifications: H3R8cit, binder concentration: 1:10,000 dilution.
The mark [14] stands for this setting: peptide modifications: H3R8me1 H3K9me2, binder concentration: 1:2,000 dilution.
Setting [15] is: peptide modifications: H3R8me1 H3K9me2, binder concentration: 1:10,000 dilution.
Where [16] appears, read: peptide modifications: H3R8me2s H3K9me3, binder concentration: 1:2,000 dilution.
[17] abbreviates: peptide modifications: H3R8me2s H3K9me3, binder concentration: 1:10,000 dilution.
[18] abbreviates: peptide modifications: H3R8me2s H3K9me1, binder concentration: 1:2,000 dilution.
The mark [19] stands for this setting: peptide modifications: H3R8me2s H3K9me1, binder concentration: 1:10,000 dilution.
Setting [20] is: peptide modifications: H3R8me1 H3K9me3, binder concentration: 1:2,000 dilution.
[21] abbreviates: peptide modifications: H3R8me1 H3K9me3, binder concentration: 1:10,000 dilution.
Setting [22] is: peptide modifications: H3S10ph, binder concentration: 1:2,000 dilution.
Where [23] appears, read: peptide modifications: H3S10ph, binder concentration: 1:10,000 dilution.

± gives the standard deviation.

Consider 10 molecules from the supplement of paper PMC4022240.

B1: H3 1-13 A R T K Q T A Rme2a Kme3 S T G G (peptide)
chain: ARTKQTARKSTGG
For the molecule B1, the “peptide microarray binding signal” value stood at 0.955 ± 0.067 in experiment [1] (peptide modifications: H3R8me2a H3K9me3, binder concentration: 50 nM); 0.905 ± 0.038 in experiment [1] (peptide modifications: H3R8me2a H3K9me3, binder concentration: 500 nM); 0.126 ± 0.042 in experiment [2] (peptide modifications: H3R8me2a H3K9me3, binder concentration: 10 nM); 0.201 ± 0.059 in experiment [2] (peptide modifications: H3R8me2a H3K9me3, binder concentration: 100 nM); 0.0701 ± 0.02 in experiment [3] (setting [5]); 0.0416 ± 0.019 in experiment [3] (setting [6]). Besides, the “peptide microarray binding signal” value is 0.458 ± 0.13 in experiment [4] (setting [5]) and 0.309 ± 0.082 in experiment [4] (setting [6]).

B2: H3 1-13 A R T K Q T A Rme2a Kme S T G G (peptide)
chain: ARTKQTARKSTGG
Turning to B2, the “peptide microarray binding signal” value in experiment [1] (peptide modifications: H3R8me2a H3K9me1, binder concentration: 50 nM) turned out to be 0.0352 ± 0.0011; in experiment [1] (peptide modifications: H3R8me2a H3K9me1, binder concentration: 500 nM) it was 0.0882 ± 0.0059; in experiment [2] (peptide modifications: H3R8me2a H3K9me1, binder concentration: 10 nM), 0.033 ± 0.0066; in experiment [2] (peptide modifications: H3R8me2a H3K9me1, binder concentration: 100 nM) it was 0.0721 ± 0.0073; in experiment [3] (setting [7]), 0.00366 ± 0.00063; in experiment [3] (setting [8]), 0.00114 ± 3e-05. Moreover, the figures for the “peptide microarray binding signal” value in experiment [4] (setting [7]) and in experiment [4] (setting [8]) were 0.00186 ± 0.00023 and 0.00208 ± 7.7e-05, respectively.

B3: H3 1-13 A R T K Q T A Rme2a K S T G G (peptide)
chain: ARTKQTARKSTGG
Consider B3, for which the “peptide microarray binding signal” value in experiment [1] (peptide modifications: H3R8me2a, binder concentration: 50 nM) came to 0.00959 ± 0.00045; in experiment [1] (peptide modifications: H3R8me2a, binder concentration: 500 nM), 0.0248 ± 0.0019; in experiment [2] (peptide modifications: H3R8me2a, binder concentration: 10 nM), 0.00812 ± 0.00091; in experiment [2] (peptide modifications: H3R8me2a, binder concentration: 100 nM) it was 0.0181 ± 0.0056; in experiment [3] (setting [9]), 0.00191 ± 0.00018; in experiment [3] (setting [10]), 0.000799 ± 2.2e-05. In addition, the “peptide microarray binding signal” value in experiment [4] (setting [9]) turned out to be 0.000951 ± 7e-05; in experiment [4] (setting [10]), 0.000634 ± 1.2e-05.

B4: H3 1-13 A R T K Q T A Rme2s Kac S T G G (peptide)
chain: ARTKQTARKSTGG
Regarding B4, the “peptide microarray binding signal” value stood at 0.0059 ± 0.0002 in experiment [1] (peptide modifications: H3R8me2s H3K9ac, binder concentration: 500 nM); 0.00574 ± 0.00031 in experiment [2] (peptide modifications: H3R8me2s H3K9ac, binder concentration: 100 nM); 0.00142 ± 6.5e-05 in experiment [3] (setting [11]); 0.00243 ± 0.00046 in experiment [4] (setting [11]).

B5: H3 1-13 A R T K Q T A Rcit K S T G G (peptide)
chain: ARTKQTARKSTGG
On to B5, for which the “peptide microarray binding signal” value in experiment [1] (peptide modifications: H3R8cit, binder concentration: 50 nM) worked out at 0.00727 ± 0.00022; in experiment [1] (peptide modifications: H3R8cit, binder concentration: 500 nM) it was 0.0196 ± 0.0019; in experiment [2] (peptide modifications: H3R8cit, binder concentration: 10 nM), 0.0125 ± 0.004; in experiment [2] (peptide modifications: H3R8cit, binder concentration: 100 nM), 0.0291 ± 0.013; in experiment [3] (setting [12]), 0.000359 ± 9.7e-06; in experiment [3] (setting [13]), 0.000456 ± 9.9e-06. Also, the “peptide microarray binding signal” value amounted to 0.000785 ± 7.6e-05 in experiment [4] (setting [12]) and 0.000404 ± 4.4e-06 in experiment [4] (setting [13]).

B6: H3 1-13 A R T K Q T A Rme Kme2 S T G G (peptide)
chain: ARTKQTARKSTGG
For the molecule B6, the “peptide microarray binding signal” value is 0.0149 ± 0.00099 in experiment [1] (peptide modifications: H3R8me1 H3K9me2, binder concentration: 50 nM); 0.0405 ± 0.00097 in experiment [1] (peptide modifications: H3R8me1 H3K9me2, binder concentration: 500 nM); 0.0115 ± 0.00013 in experiment [2] (peptide modifications: H3R8me1 H3K9me2, binder concentration: 10 nM); 0.0224 ± 0.00044 in experiment [2] (peptide modifications: H3R8me1 H3K9me2, binder concentration: 100 nM); 0.00179 ± 7.7e-05 in experiment [3] (setting [14]); 0.00108 ± 5.7e-05 in experiment [3] (setting [15]). Also, the results for the “peptide microarray binding signal” value in experiment [4] (setting [14]) and in experiment [4] (setting [15]) were 0.00208 ± 0.00038 and 0.0019 ± 6.5e-05, respectively.

B7: H3 1-13 A R T K Q T A Rme2s Kme3 S T G G (peptide)
chain: ARTKQTARKSTGG
For the molecule B7, the “peptide microarray binding signal” value worked out at 0.0211 ± 0.0011 in experiment [1] (peptide modifications: H3R8me2s H3K9me3, binder concentration: 50 nM); 0.0455 ± 0.0027 in experiment [1] (peptide modifications: H3R8me2s H3K9me3, binder concentration: 500 nM); 0.0394 ± 0.0041 in experiment [2] (peptide modifications: H3R8me2s H3K9me3, binder concentration: 10 nM); 0.0568 ± 0.0048 in experiment [2] (peptide modifications: H3R8me2s H3K9me3, binder concentration: 100 nM); 0.0739 ± 0.0089 in experiment [3] (setting [16]); 0.0587 ± 0.011 in experiment [3] (setting [17]). Further, the results for the “peptide microarray binding signal” value in experiment [4] (setting [16]) and in experiment [4] (setting [17]) were 0.468 ± 0.023 and 0.396 ± 0.02, respectively.

B8: H3 1-13 A R T K Q T A Rme2s Kme S T G G (peptide)
chain: ARTKQTARKSTGG
Regarding B8, the “peptide microarray binding signal” value turned out to be 0.0145 ± 0.00064 in experiment [1] (peptide modifications: H3R8me2s H3K9me1, binder concentration: 50 nM); 0.0339 ± 0.0019 in experiment [1] (peptide modifications: H3R8me2s H3K9me1, binder concentration: 500 nM); 0.0365 ± 0.0046 in experiment [2] (peptide modifications: H3R8me2s H3K9me1, binder concentration: 10 nM); 0.0547 ± 0.007 in experiment [2] (peptide modifications: H3R8me2s H3K9me1, binder concentration: 100 nM); 0.0103 ± 0.0015 in experiment [3] (setting [18]); 0.0069 ± 0.0003 in experiment [3] (setting [19]). In addition, the “peptide microarray binding signal” value in experiment [4] (setting [18]) was 0.00578 ± 0.0013; in experiment [4] (setting [19]) it was 0.00588 ± 0.00043.

B9: H3 1-13 A R T K Q T A Rme Kme3 S T G G (peptide)
chain: ARTKQTARKSTGG
With B9, the “peptide microarray binding signal” value came out at 0.398 ± 0.0051 in experiment [1] (peptide modifications: H3R8me1 H3K9me3, binder concentration: 50 nM); 0.396 ± 0.0076 in experiment [1] (peptide modifications: H3R8me1 H3K9me3, binder concentration: 500 nM); 0.0338 ± 0.011 in experiment [2] (peptide modifications: H3R8me1 H3K9me3, binder concentration: 10 nM); 0.0759 ± 0.034 in experiment [2] (peptide modifications: H3R8me1 H3K9me3, binder concentration: 100 nM); 0.0426 ± 0.012 in experiment [3] (setting [20]); 0.0253 ± 0.013 in experiment [3] (setting [21]). The “peptide microarray binding signal” value in experiment [4] (setting [20]) is 0.258 ± 0.015; in experiment [4] (setting [21]), 0.171 ± 0.017.

B10: H3 1-13 A R T K Q T A R K Sph T G G (peptide)
chain: ARTKQTARKSTGG
As to B10, the “peptide microarray binding signal” value came out at 0.00508 ± 8.1e-05 in experiment [1] (peptide modifications: H3S10ph, binder concentration: 50 nM); 0.013 ± 0.00036 in experiment [1] (peptide modifications: H3S10ph, binder concentration: 500 nM); 0.00233 ± 2.7e-05 in experiment [2] (peptide modifications: H3S10ph, binder concentration: 10 nM); 0.0243 ± 0.00098 in experiment [2] (peptide modifications: H3S10ph, binder concentration: 100 nM); 0.000321 ± 3.3e-06 in experiment [3] (setting [22]); 0.000514 ± 5.5e-06 in experiment [3] (setting [23]). For the same molecule, the “peptide microarray binding signal” value in experiment [4] (setting [22]) came to 0.000362 ± 1.3e-05; in experiment [4] (setting [23]), 0.000288.
